CYP2C9 act = CYP2C9 (human) activation; P11712; recombinant CYP2C9, luciferin-H conversion, luminescence; stronger effect = higher value; factor 1 = untreated enzyme, 0 = blocked; activation factor at 5 µM; 96,000 compounds, 1.4% hits; AID 1024;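 active = activation factor of 2 or more for CYP2C9 at a 5 µM dose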;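 also: 0 = sulfaphenazole-blocked wells and 1 = vehicle-only wells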
CYP2C19 inh = human CYP2C19 inhibition | AID 778 | CYP2C19 Supersomes, luciferin-H EGE luminescence, 30 min | 96,000 compounds, 21% hits | inhibition, % at 5 µM;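 active = CYP2C19 inhibition above a set limit at 5 µM in the primary screen, cut at about 50% in these data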;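 also: plate controls were negative control wells for no effect and 2.5 mM tranylcypromine positive control for full effect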
Target sequence (P33261 whole entry, looked up): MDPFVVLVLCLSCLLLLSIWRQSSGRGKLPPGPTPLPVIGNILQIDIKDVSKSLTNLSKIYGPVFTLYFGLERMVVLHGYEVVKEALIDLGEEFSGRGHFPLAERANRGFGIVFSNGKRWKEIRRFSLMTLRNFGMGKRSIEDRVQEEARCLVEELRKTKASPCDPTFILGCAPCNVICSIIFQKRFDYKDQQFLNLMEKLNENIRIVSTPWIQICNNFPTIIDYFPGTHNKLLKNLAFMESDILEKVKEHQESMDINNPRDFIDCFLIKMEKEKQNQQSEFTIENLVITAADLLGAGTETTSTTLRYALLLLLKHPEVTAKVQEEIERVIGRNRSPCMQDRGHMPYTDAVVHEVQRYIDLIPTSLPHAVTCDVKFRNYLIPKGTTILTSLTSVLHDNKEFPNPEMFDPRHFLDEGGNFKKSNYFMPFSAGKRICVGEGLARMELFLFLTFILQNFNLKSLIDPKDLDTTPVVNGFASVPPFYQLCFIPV
sEH activator = increases human soluble epoxide hydrolase activity; P34913; purified human sEH enzymatic activity, activator screen; activation, % at 2 µM; 91,000 compounds, 0.04% hits; AID 717; in the data active = activation above about 37%
sEH inh = inhibitors of human soluble epoxide hydrolase. 91,000 compounds, 0.34% hits. inhibition, % at 2 µM. P34913. AID 707. recombinant human sEH enzymatic activity assay; in the data active = inhibition above about 80%
CYP2C19 activ = increases human CYP2C19 enzyme activity; recombinant CYP2C19, luciferin-H EGE luminescence; stronger effect = higher value; 0 = fully inhibited enzyme, 1 = untreated enzyme; activation factor at 5 µM; 96,000 tested, under 10 active; AID 1025;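 active = activation factor of at least 2 at 5 µM in the primary screen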;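 also: 0 = wells with 2.5 mM tranylcypromine and 1 = vehicle-only wells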
CYP2C9 inhib = blocks human cytochrome P450 2C9 | P11712 | CYP2C9 Supersomes, luciferin-H conversion, luminescence | inhibition, % at 5 µM | 96,000 compounds, 20% hits | AID 777;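 active = blocking of liver enzyme CYP2C9 beyond about 50% at 5 µM, limit read from the data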
Active calls of the source: *; / = no result given. The list is not random: actives were taken first. Their share in the collection is about 27%.

SMILES	CYP2C9 act	CYP2C19 inh	sEH activator	sEH inh	CYP2C19 activ	CYP2C9 inhib
CCOc1ccc(N2CC(C(=O)N3CCc4ccccc4C3)CC2=O)cc1 (centres undefined)	0.5	-6	-8	10	1.1	47
Cc1ccc(NC2CC(=O)N(c3ccc(N4CCCCC4)cc3)C2=O)cc1 (centres undefined)	1.1	-19	5	-1	1.2	-7
COCCn1c(SCC(=O)Nc2ncc(Cl)c(C)c2Cl)nc2ccccc21	0.5	93*	-1	2	0.1	47
CCCCn1c(=O)n(CC(=O)Nc2ccc(C)c(Cl)c2)c(=O)c2c1ncn2Cc1ccco1	0.4	51*	/	/	0.5	62*
Cc1nnc2c(NC(C)C)nc3ccccc3n12	0.6	2	/	/	1	37
CN1CCOCCOCCN(C)C1=O	1	6	11	-9	0.9	0
Cc1cc(=O)[nH]c2n[nH]c(-c3ccccc3)c12	1.1	78*	11	-10	0.2	-15
CCCCNC(c1ccccc1)c1ccncc1 (centres undefined)	0.6	70*	8	-14	0.3	45
Cc1ccc(-c2nnn(CC(=O)N(CC(=O)NCC3CCCO3)c3ccccc3)n2)o1 (centres undefined)	0.9	18	-3	4	0.8	11
CC(=O)c1c(C(C)=O)c(C)n(NC(=O)c2ccncc2)c1C	0.6	89*	13	-15	0.1	45
O=C(Nc1ccc(Cl)cc1)NC1CCCCC1	1	-1	/	/	1	1
Clc1ccc(OCc2nnc(SCc3nc4ccccc4[nH]3)n2Cc2ccco2)cc1	0.4	12	-8	5	0.9	62*
COc1ccc(N2CCN(Cc3oc(CO)cc(=O)c3O)CC2)cc1	1	-2	5	-6	1	-5
Cc1ccc(N(CC(=O)Nc2ccc(C)cc2C)S(=O)(=O)N2CCCC2)cc1	0.2	20	-19	21	0.8	80*
O=C(C1CCCCN1S(=O)(=O)c1ccc(F)cc1)N1CCN(c2ccccc2F)CC1 (centres undefined)	0.6	39	-19	19	0.6	36
Cc1ccccc1OCCCC(=O)Nc1nccs1	0.6	80*	8	-10	0.2	36
O=C(NC(=S)Nc1ccc(C(=O)N2CCOCC2)cc1)c1ccc([N+](=O)[O-])cc1	1	18	-10	11	0.8	4
COC(=O)c1c(NC(=O)c2ccc(S(=O)(=O)N3CCOCC3)cc2)sc2c1CCN(C)C2	/	/	-5	10	/	/
CCn1c(SCC(=O)c2ccccc2)nc2c(c1=O)SC(C)C2 (centres undefined)	0.1	38	/	/	0.6	90*
Cc1nnc(NC(=O)c2ccc(S(=O)(=O)N(C)Cc3ccccc3)cc2)o1	0.2	-11	-1	2	1.1	78*
CC(C)n1c(NCCc2ccccc2)nc2c1c(=O)n(C)c(=O)n2C	/	/	3	2	/	/
Cc1occc1C(=O)NN=C1C2CC3CC(C2)CC1C3	/	/	-3	3	/	/
CCOC(=O)c1c(CN2CCCCC2)oc2ccc(OC)cc12	0.9	23	-2	2	0.8	13
O=C(COC(=O)c1cccc(NC(=O)c2ccco2)c1)c1ccc(Br)cc1	2.3*	11	0	0	0.9	-134
Cc1cccc(-c2noc(CN(C(=O)c3ccc(Br)o3)C(C)C)n2)c1	0.4	46	-11	14	0.5	56*
SMILES	CYP2C9 act	CYP2C19 inh	sEH activator	sEH inh	CYP2C19 activ	CYP2C9 inhib
Cc1ccc(C2(C)NC(=O)N(CC(=O)Nc3ccc4c(c3)OCO4)C2=O)cc1 (centres undefined)	0.2	36	/	/	0.6	82*
COc1ccc(CCNS(=O)(=O)c2cn(C)c(=O)n(C)c2=O)cc1	1	29	2	-4	0.7	5
CC(C)(C)c1ccc(C(=O)c2c[nH]c(C(=O)NCCCN3CCOCC3)c2)cc1	1	8	/	/	0.9	-1
O=C1CSC(c2cccs2)N1c1ccccc1 (centres undefined)	0.8	55*	13	-14	0.5	21
O=C(COC(=O)CCN1C(=O)c2ccccc2C1=O)Nc1ccc(S(=O)(=O)N2CCCC2)cc1	0	54*	-16	16	0.5	96*
C=CCNC(=O)c1onc(CSc2cccc(Cl)c2)c1C(=O)O	0.3	12	4	2	0.9	68*
COc1ccc(N2CCN(C(=O)CSc3ccccc3)CC2)cc1	0.9	4	-8	9	1	11
CS(=O)(=O)N1CCN(c2ccccc2NC(=O)c2cccnc2)CC1	1	3	13	-16	1	-2
O=C1c2cnc3nc(SCc4ccccc4)nn3c2CC2c3ccccc3CCN12 (centres undefined)	0.8	-9	10	-10	1.1	17
Cc1ccc(-c2noc(C3CCCN(S(=O)(=O)c4ccc(S(=O)(=O)N(C)C)cc4)C3)n2)o1 (centres undefined)	0.2	21	-18	17	0.8	82*
N#Cc1cc2c(nc1SCc1cccc(Cl)c1)CCCCC2	0.9	15	/	/	0.9	10
Cc1cc(/C=N/NC(=O)c2cccc([N+](=O)[O-])c2)c(C)n1-c1ccc(Cl)cc1Cl	1	-13	-6	7	1.1	-1
O=C(/C=C/Nc1ccccc1)c1ccccc1	0.7	55*	5	-2	0.5	34
O=C1c2ccccc2NC(c2ccccn2)N1c1ccccc1F (centres undefined)	/	/	1	3	/	/
O=C(NCc1ccc(F)cc1)c1cnn2ccccc12	1	60*	-7	8	0.4	2
COc1ccccc1-c1c(C(F)(F)F)oc2cc(OC(=O)c3cccc([N+](=O)[O-])c3C)ccc2c1=O	0.3	76*	13	-12	0.2	73*
O=C(O)c1cccnc1SCCc1ccccc1	0.7	6	-2	2	0.9	25
Cc1ccc(S(=O)(=O)Cc2ccc(C(=O)N3CCCCCC3)o2)cc1	0.7	31	2	0	0.7	28
O=C(/C=C/c1ccccc1)N1CCN(c2cccc(Cl)n2)CC1	0.5	25	-6	5	0.7	46
CCCn1c2ccc(/C(C)=N\O)cc2c2cc(/C(C)=N/O)ccc21	1	-8	1	2	1.1	0
CCCCOc1cccc(C2(C(=O)O)CCCC2)c1	0.7	29	2	2	0.7	33
CCOC(=O)C1=C(C)Nc2nc(SCC)nn2C1c1ccc(OC)cc1 (centres undefined)	1.2	10	-8	6	0.9	-19
CC(C)c1cc(C(N)=O)c(NC(=O)c2cccc(COc3ccc(Cl)cc3)c2)s1	0.3	74*	3	-1	0.3	72*
CC(C)C(=O)N/N=C/c1ccc(OCc2ccccc2)cc1	0.9	20	5	-2	0.8	14

Assay outcomes deposited in PubChem BioAssay by several laboratories.
